Shown are actives, neighbours in structure and some others; about 7.5% of the full set was active somewhere.
Rab9 prom act = qHTS Assay for Rab9 Promoter Activators. Huh7 Rab9 promoter-luciferase reporter, luminescence, 24 h. Potency, µM (titrated, usually from 9.22 µM), for the others: top-dose activation, negative = inhibition, actives largely listed as activators. 320,000 tested, 2.8% active. AID 485297, 2010; further: % of control where 0% means no effect; nearly all actives have a fitted effect of over 60% in size
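Stable Rab9-luc Huh7, 1500 cells/well, 2 h settle; cmpd in DMSO, 24 h, 37 °C/5% CO2; luciferase reagent 10 min RT; luminescence.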
Luc counter = Counterscreen for Luciferase (Kinase-Glo TM) Inhibition. AID 1379, 2008. 200,000 tested, 0.28% active. Luciferin 4-monooxygenase (Photuris pensylvanica), Q27757. Kinase-Glo luciferase, ATP luminescence, 8 min. Potency, µM (top dose mostly 38.3 µM), for inactives: at the highest dose activity change, negative = inhibition, usual class: inhibitors; further: on the % scale 0 is the no-effect control and ±100 the full control effect; nearly all actives have a fitted effect of over 60% in size
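Kinase-Glo luciferase light output from ATP and luciferin was measured with 10 uM ATP, within the enzyme's linear range. Buffer: 50 mM imidazole pH 7.2, 50 mM KCl, 7 mM MgCl2, 0.01% Tween 20, 0.05% BSA; luminescence read after 8 min at ambient temperature.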
ELG1 genotoxic = qHTS screen for small molecules that induce genotoxicity in human embryonic kidney (HEK293T) cells expressing luciferase-tagged ELG1; Potency, µM (top dose mostly 46 µM), for inactives: top-dose activity change, positive = activation, usual class: activators; 330,000 tested, 1.3% active; HEK293T ELG1-luciferase reporter, luminescence, 16 h; further: % of control where 0% means no effect; nearly all actives have a fitted effect of over 60% in size
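Genotoxicity was scored as increased ELG1-luciferase reporter signal, measured by ONE-Glo luminescence (30 min, room temperature). Compound or vehicle exposure of the HEK293T reporter cells lasted 16 hr at 37°C.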
NPC1 prom act = qHTS Assay for NPC1 Promoter Activators. Huh7 NPC1 promoter luciferase reporter, 24 h. Potency, µM (titrated, usually from 9.22 µM), inactives show at the top dose activation, most hits filed as activators. 320,000 tested, 2.4% active. AID 485313, 2010; further: % of control where 0% means no effect; nearly all actives have a fitted effect of over 60% in size
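Huh7 reporter cells (NPC1 promoter driving luciferase) are dosed with compound for 24 h at 37 °C, 5% CO2; luciferase detection reagent is then added and luminescence measured after 10 min at ambient temperature.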
SMN2 splice up = qHTS Assay for Enhancers of SMN2 Splice Variant Expression; Potency, µM (highest dose often 46.1 µM), without a hit: top-dose activity change, positive = activation, usual class: activators; AID 1458, 2008; 210,000 tested, 2.8% active; HEK293 SMN2-luciferase splicing reporter, luminescence, 30-36 h; further: % of control where 0% means no effect; nearly all actives have a fitted effect of over 55% in size
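qHTS luciferase splicing reporter: luminescence rises when SMN2 exon 7 is included in transfected HEK293 cells. Compound exposure lasted 30-36 h at 37C, with 4.5 mM final sodium butyrate as control, followed by a ONE-Glo read.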
FLuc modulator = qHTS profiling assay for firefly luciferase inhibitor/activator using purifed enzyme and Km concentrations of substrates (counterscreen for miR-21 project) | Luciferin 4-monooxygenase (Photinus pyralis), P08659 | purified FLuc, Km substrates, luminescence inhibition | Potency, µM (titrated, usually from 57.5 µM), inactives show at the top dose activity change, negative = inhibition, actives largely listed as inhibitors | 360,000 tested, 6.9% active;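 further: plate controls were vehicle for no effect and reference inhibitor for full effect; nearly all actives have a fitted effect of over 55% in size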
Target sequence (P08659 whole entry, looked up): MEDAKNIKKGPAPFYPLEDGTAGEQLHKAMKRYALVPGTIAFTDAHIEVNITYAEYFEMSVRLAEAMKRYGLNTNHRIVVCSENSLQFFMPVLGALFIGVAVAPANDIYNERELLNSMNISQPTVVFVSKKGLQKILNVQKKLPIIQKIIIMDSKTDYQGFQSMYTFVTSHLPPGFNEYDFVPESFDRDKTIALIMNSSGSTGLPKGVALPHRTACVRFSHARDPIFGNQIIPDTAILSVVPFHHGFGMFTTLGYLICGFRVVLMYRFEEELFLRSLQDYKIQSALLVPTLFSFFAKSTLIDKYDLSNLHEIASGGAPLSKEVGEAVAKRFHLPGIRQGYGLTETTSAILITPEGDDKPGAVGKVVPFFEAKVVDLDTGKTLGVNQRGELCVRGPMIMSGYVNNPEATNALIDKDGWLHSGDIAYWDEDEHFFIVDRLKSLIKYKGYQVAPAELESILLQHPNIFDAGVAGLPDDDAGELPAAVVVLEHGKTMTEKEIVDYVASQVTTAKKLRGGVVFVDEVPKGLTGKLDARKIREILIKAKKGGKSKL
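Purified P. pyralis luciferase, 10 nM final, with Km-level 10 uM D-luciferin and 10 uM ATP in 50 mM Tris acetate pH 7.5, 10 mM Mg acetate, 0.01% Tween-20, 0.05% BSA; 6-point qHTS titration about 60 µM downward; luminescence read.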
* marks the source's active call; other numbers are inactive results; u = inconclusive; x = no result given; [ ] = another dose, or the depositor's remark. The call rests on the fitted dose curve; in most records, active means well fitted curve in the direction sought with a large enough effect; inconclusive means small, poorly fitted or top-dose-only effect, or another doubt; inactive means no such curve, though single readings can be large; an effect the other way counts as inactive or inconclusive. Potency means the concentration at half of the fitted maximal effect.

SMILES | Rab9 prom act | Luc counter | ELG1 genotoxic | NPC1 prom act | SMN2 splice up | FLuc modulator
COc1ccccc1C(=O)COC(=O)c1ccccc1O | 13% | -1% | 16% | -11% | 5% | 21µM*
CCCCOc1ccc(CSc2n[nH]c(C)n2)cc1 | u | 5% | 21µM* | u | 18µM* | u
CC(C)C(=O)Nc1nc(-c2ccccc2)ns1 | 2.8µM* | 1% | u | 3.5µM* | 2.2µM* | 15µM*
O=C(CSC1=NCCS1)N1CCc2ccccc21 | 4µM* | -5% | 8.2µM* | u | u | 13µM*
Cc1cc(NC(=O)c2ccc3c(c2)OCCO3)ccc1NC(=O)c1cc2ccccc2o1 | 17% | 3% | -13% | 15% | -32% | 2.7µM*
O=C(N/N=C/c1cn(-c2cccs2)nc1-c1ccccc1)c1ccccc1Cl | -3% | 1% | 5% | 6% | 20µM* | 12µM*
Nc1cc(C(=O)OCC(=O)N2CCC(Cc3ccccc3)CC2)ccc1Cl | 2% | x | 2% | -2% | x | 4%
COc1cc(/C=N/NC(=O)CCC(=O)Nc2ccc(C)cc2)ccc1O | 13% | 3% | 0% | -2% | -34% | -18%
COc1cc2c(cc1OC)C(c1ccc(Cl)cc1)N(c1ccc(C)c(F)c1)C(=O)C2 (centres undefined) | x | x | x | x | -31% | -1%
COc1ccccc1CCCNC(=O)C1CCC(=O)N(Cc2ccccc2F)C1 (centres undefined) | 4µM* | x | u | 2.8µM* | x | 21µM*
COc1cc(-c2noc(-c3ccc(NCc4ccccc4)c([N+](=O)[O-])c3)n2)cc(OC)c1OC | x | x | x | x | x | 15µM*
CCC(=O)N(C)CCc1cc2c(c(OC)c1/C=N/NC(=O)c1ccccc1O)OCO2 | -9% | 0% | 2% | -2% | -15% | -19%
Cn1cc(/C=N/NC(N)=S)c2ccccc21 | -8% | x | -1% | 4% | x | -11%
O=C(CSc1ncn(-c2ccccc2)n1)c1cccs1 | 1.4µM* | -10% | u | 2.8µM* | u | 7.6µM*
Cc1nc(NC(=O)c2ccccc2)sc1-c1csc(Nc2ccc(C(=O)O)cc2)n1 | u | x | -7% | 23% | x | 0.48µM*
O=C(Nc1cccc(NC(=O)c2c(F)cccc2F)n1)c1c(F)cccc1F | -4% | x | -1% | -2% | x | -13%
CC(C)(C)c1ccc(C(=O)NC(=S)N2CCOCC2)cc1 | 2.2µM* | x | 8.2µM* | 2.2µM* | x | 9.5µM*
COc1ccc2nc(C)cc(Nc3ccccc3O)c2c1 | -10% | 0% | -7% | 1% | x | -1%
CC(=O)c1cccc(NC(=O)c2ccc(-c3ccccc3[N+](=O)[O-])o2)c1 | 3.2µM* | -2% | u | u | 10µM* | 3.4µM*
COc1ccc(Nc2cc(C)c3cc(NC(=O)c4cc(OC)cc(OC)c4)ccc3n2)cc1 | x | x | x | x | x | -3%
COc1ccc(C(=O)NCc2ccccc2CN2CCCC2)cc1S(=O)(=O)N1CCOCC1 | -2% | x | 4% | 1% | x | 1%
O=C(CN1CCN(CN2C(=O)NC3(CCCCCC3)C2=O)CC1)Nc1ccc(F)cc1 | -6% | x | 1% | 0% | x | 0%
Cc1cc2[nH]c(=O)c(=O)[nH]c2cc1S(=O)(=O)Nc1cccc(F)c1 | -2% | x | -1% | -2% | x | 3%
CCOC(=O)Cn1nc(NC(=O)c2cc(OC)cc(OC)c2)cc1C | 4% | x | 4% | 8% | x | -11%
CCc1ccc(C(=O)Nc2nc(C)cs2)s1 | -16% | x | u | -12% | x | 0.95µM*
SMILES | Rab9 prom act | Luc counter | ELG1 genotoxic | NPC1 prom act | SMN2 splice up | FLuc modulator
Oc1c(Cl)cc(Cl)cc1/C=C/c1ccc2cccc(O)c2n1 | -32% | 2% | -15% | -35% | -20% | u
CN1C(=O)C2(c3ccccc31)N(c1cccc(C(F)(F)F)c1)C(=O)CS2(=O)=O (centres undefined) | x | x | x | x | x | -5%
COc1ccc(NC(=O)CSCc2cc(=O)n3cc(C)sc3n2)cc1 | -5% | x | -7% | -4% | x | 4%
O=C(/C=C\C=C/c1ccc2c(c1)OCO2)N1CCCCC1 | x | -8%[17.1 µM] | x | x | u | x
COc1cc(-c2nc3cccc(C)n3c2Nc2ccc3c(c2)OCCO3)ccc1O | x | x | x | x | 2% | -2%
CCOC(=O)CSC1=NC(=O)/C(=C\c2ccc(OC(C)=O)cc2)S1 | -8% | -1% | u | -7% | 19% | 19µM*
NS(=O)(=O)c1cccc(NC(=O)c2cc3ccccc3o2)c1 | u | -20% | 8% | u | x | 2.1µM*
CCOC(=O)c1ccc(-c2ccc(/C=N/NC(=O)Cc3nnc(N)s3)o2)cc1 | 3.2µM* | x | 14% | 2.5µM* | x | u
CCn1c(SCC#N)nc2c(c1=O)C1(CCCC1)Cc1ccccc1-2 | 5% | 1% | -5% | -7% | 2% | 5%
CCOc1nc(-c2ccc(OC)cc2)ccc1-c1noc(-c2ccncc2)n1 | -6% | -2% | -1% | -4% | 14% | 3%
O=C(Nc1nnc(S(=O)(=O)N2CCOCC2)s1)c1ccc(F)cc1 | 15% | x | 2% | 3% | x | -6%
Cc1[nH]n(-c2ccccc2)c(=O)c1N=Nc1ccc(Cl)cc1 | 13% | x | -2% | 23% | x | -19%
Cc1noc(C)c1COc1cccc(C(=O)Nc2ccc(Br)cc2F)c1 | x | x | 8% | x | x | x
COc1cccc(/C=C2/Oc3ccccc3N(CC(=O)NCC3CCCO3)C2=O)c1 (centres undefined) | 3% | x | -6% | 0% | x | 9.5µM*
O=C(CNC(=O)c1ccco1)OCc1ccccc1F | x | x | 1% | x | x | x
CCC(=O)Nc1cccc(-c2ccc(N3CCN(C)CC3)nn2)c1 | u | x | u | 2.5µM* | x | 6.7µM*
CCN(CC)CCCNC(=O)c1cnc(SC)nc1-c1ccccc1 | x | x | x | x | x | -4%
Cc1ccsc1/C=N/NC(=O)c1c[nH]c2ccccc12 | 2.5µM* | -3% | u | 4.5µM* | u | 12µM*
